In publication PMC6792352, “Limited Chemical Structural Diversity Found to Modulate Thyroid Hormone Receptor in the Tox21 Chemical Library” (Environmental Health Perspectives, 2019):
Structures can show the parent of a compound that is named as a salt.

tested on: thyroid hormone receptor (endogenous TRα and TRβ); design: species or system GH3-TRE-Luc (rat pituitary); GH3-TRE-Luc luciferase reporter, antagonist mode against 1 nM T3, loss of signal, qHTS; conditions: read-out: Average AC50 (uM) GH3-TRE-Antag, antagonist mode, 1 nM T3, no GH3 cytotoxicity hit

SMILES | AC50 [µM]
C[C@]12C[C@H](O)[C@H]3[C@@H](CCC4=CC(=O)CC[C@@]43C)[C@@H]1CC[C@@H]2C(=O)CO [Corticosterone] | > 50
Cc1nc2ccc(CN(C)c3ccc(C(=O)N[C@@H](CCC(=O)O)C(=O)O)s3)cc2c(=O)[nH]1 [Raltitrexed] | 0.18
CCCCC(C#N)(Cn1cncn1)c1ccc(Cl)cc1 (stereo not shown) [Myclobutanil] | 79
O=C1c2ccccc2C(=O)N1CCc1noc(-c2ccc(CN3CCCCCC3)s2)n1 [PharmaGSID_48172] | 75.2
CCOc1ccc(Cc2nccc3cc(OCC)c(OCC)cc23)cc1OCC [Ethaverine hydrochloride] | 8.58
Cn1cc(C(=O)[C@@H]2CCc3nc[nH]c3C2)c2ccccc21 [Ramosetron hydrochloride] | 40.9
CCCC(=O)c1cc(O)c(O)cc1O [2',4',5'-Trihydroxybutyrophenone] | 52.7
Clc1cccc(C(c2ccc3[nH]cnc3c2)n2ccnc2)c1 (stereo not shown) [Liarozole hydrochloride] | 38.6
CC(C)Cc1ccc(C(C)C(=O)O)cc1 (stereo not shown) [Ibuprofen] | > 50
C=C/C(C)=C/C/C=C(\C)CCC=C(C)C [alpha-Farnesene] | 44.9
CC(C)C[C@H](NC(=O)OCC1c2ccccc2-c2ccccc21)C(=O)O [N-(9-Fluorenylmethoxycarbonyl)-L-leucine] | > 90
CN(C)c1ccc(SC#N)cc1 [4-(Dimethylamino)phenylthiocyanate] | 59.1
Clc1ccc(CCC(Cn2ccnc2)Sc2c(Cl)cccc2Cl)cc1 (stereo not shown) [Butoconazole nitrate] | 17.9
